# PubChem BioAssay (Tox21)
# Where “and” joins values, the source holds several entries; their conditions need not be identical. Equal values may be shown once. Results filed as inconclusive are left out. Entries that show only a call come without a potency. The source holds several records for some structures; these can differ, active in one and inactive in another. Calls of active or inactive are those of the source. Calls follow the shape of the dose curve; as a rule, active = well fitted curve in the direction sought with a large enough effect in the repeat runs; inconclusive = weak or mixed curves; inactive = no such curve, though single readings can be large; an effect the other way counts as inactive or inconclusive. Residues, ends and D or L forms follow the SMILES beside them.
# System: not listed separately
# Assay: qHTS assay to identify small molecule antagonists of the estrogen related receptor (ERR) signaling pathway from Tox21 library - cell viability counter screen (AID 1224834); also: nearly all actives have a fitted effect of over 30% in size; also: potency is read from the fitted curve at half-maximal effect
# Settings: ERR reporter cells viability, CellTiter-Fluor, 17.5 h; series mostly up to 92.4 µM; viability change, negative = cytotoxic: at the top concentration
# Procedure, shortened: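 After 17.5 h of compound exposure at 37 C, ERR cells are incubated with CellTiter-Fluor for 30 min and fluorescence intensity serves as the viability measure.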
row,SMILES,Potency
1,O=C(c1ccccc1)C(O)c1ccccc1 (stereo not given),inactive
2,O=c1cc[nH]c(=S)[nH]1,inactive
3,CC(O)CO (stereo not given),inactive
4,Nc1ccc(S(=O)(=O)c2ccc(N)cc2)cc1,inactive
5,Cc1cn([C@H]2C[C@H](N=[N+]=[N-])[C@@H](CO)O2)c(=O)[nH]c1=O,inactive
6,Cc1ccc(C)c(OCCCC(C)(C)C(=O)O)c1,inactive
7,OCCc1ccccc1,inactive
8,CCOc1ccc(NC(=O)CC(C)O)cc1 (stereo not given),inactive
9,CCCNC(=O)NS(=O)(=O)c1ccc(Cl)cc1,inactive
10,O=C(O)CS,inactive
11,Nc1ccn([C@H]2CC[C@@H](CO)O2)c(=O)n1,inactive
12,N=C(N)c1ccc(OCCCCCOc2ccc(C(=N)N)cc2)cc1,inactive
13,OC(Cn1cncn1)(Cn1cncn1)c1ccc(F)cc1F,inactive
14,CNC[C@H](O)c1cccc(O)c1,inactive
15,O=C(c1ccccc1)c1ccccc1,inactive
16,O=C(O)CCCCC(=O)O,inactive
17,NC(=O)c1ccccc1O,inactive
18,Nc1ccc(O)c(C(=O)O)c1,inactive

row,SMILES,Potency
1,O=C(O)c1cccc([N+](=O)[O-])c1,inactive
2,O=C(O)c1cccnc1,inactive
3,O=C(O)c1cc(N=Nc2ccc(S(=O)(=O)Nc3ccccn3)cc2)ccc1O,27.4 µM (active) and 27.3 µM (active) and 23.7 µM (active)
4,O=C(O)C(=O)O,inactive
5,Cn1c(=O)c2[nH]cnc2n(C)c1=O,inactive
6,CCCN(CCC)S(=O)(=O)c1ccc(C(=O)O)cc1,inactive
7,Nc1ccc(S(=O)(=O)Nc2nccs2)cc1,inactive
8,CCCC(O)C(CC)CO (stereo not given),inactive
9,Cc1ccc(O)cc1,inactive
10,COc1c2occc2cc2ccc(=O)oc12,inactive
11,NS(=O)(=O)c1cc(C(=O)O)c(NCc2ccco2)cc1Cl,inactive
12,Cn1cc[nH]c1=S,inactive
13,COC(=O)[C@H](Cc1ccccc1)NC(=O)[C@@H](N)CC(=O)O (H-Asp-Phe-OMe),inactive
14,c1ccc2[nH]ccc2c1,26.9 µM (active) and inactive
15,CCCC(CCC)C(=O)O,inactive
16,O=S(=O)(O)NC1CCCCC1,inactive
17,CC(=O)OCC(COC(C)=O)OC(C)=O,inactive
18,O=NO,inactive

# Biological target: Luciferin 4-monooxygenase (Photinus pyralis) (UniProt P08659)
# Assay: qHTS assay to identify small molecule inhibitors of firefly luciferase (AID 1224835); also: nearly all actives have a fitted effect of over 25% in size; also: potency is read from the fitted curve at half-maximal effect
# Settings: purified P. pyralis luciferase, luminescence inhibition; series mostly up to 115 µM; activity change, negative = inhibition: at the top concentration
# Procedure, shortened: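 Inhibition of purified Photinus luciferase is measured by luminescence. Substrate levels (D-luciferin, ATP) sit at their KM values. Each compound is tested in a concentration series.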
# Luciferin 4-monooxygenase (Photinus pyralis), sequence (P08659 whole entry, looked up): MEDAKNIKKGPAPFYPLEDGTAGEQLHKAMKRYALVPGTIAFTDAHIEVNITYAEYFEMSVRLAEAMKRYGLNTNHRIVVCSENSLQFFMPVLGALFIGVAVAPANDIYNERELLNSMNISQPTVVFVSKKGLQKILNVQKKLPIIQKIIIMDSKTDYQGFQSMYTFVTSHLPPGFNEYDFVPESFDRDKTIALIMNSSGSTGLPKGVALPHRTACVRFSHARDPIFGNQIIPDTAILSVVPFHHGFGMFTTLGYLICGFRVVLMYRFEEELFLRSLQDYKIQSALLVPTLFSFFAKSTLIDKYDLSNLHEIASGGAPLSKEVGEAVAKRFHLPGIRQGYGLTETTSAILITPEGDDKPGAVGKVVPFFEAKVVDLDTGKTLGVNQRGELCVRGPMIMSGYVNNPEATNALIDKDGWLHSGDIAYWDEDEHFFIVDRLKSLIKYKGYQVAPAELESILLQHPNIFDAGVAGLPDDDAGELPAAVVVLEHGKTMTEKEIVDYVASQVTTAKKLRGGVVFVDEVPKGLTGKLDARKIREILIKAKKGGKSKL
row,SMILES,Potency
1,O=C(c1ccccc1)C(O)c1ccccc1 (stereo not given),inactive
2,O=c1cc[nH]c(=S)[nH]1,inactive
3,CC(O)CO (stereo not given),inactive
4,Nc1ccc(S(=O)(=O)c2ccc(N)cc2)cc1,inactive
5,Cc1cn([C@H]2C[C@H](N=[N+]=[N-])[C@@H](CO)O2)c(=O)[nH]c1=O,inactive
6,Cc1ccc(C)c(OCCCC(C)(C)C(=O)O)c1,inactive
7,OCCc1ccccc1,inactive
8,CCOc1ccc(NC(=O)CC(C)O)cc1 (stereo not given),inactive
9,CCCNC(=O)NS(=O)(=O)c1ccc(Cl)cc1,inactive
10,O=C(O)CS,inactive
11,Nc1ccn([C@H]2CC[C@@H](CO)O2)c(=O)n1,inactive
12,N=C(N)c1ccc(OCCCCCOc2ccc(C(=N)N)cc2)cc1,inactive
13,OC(Cn1cncn1)(Cn1cncn1)c1ccc(F)cc1F,inactive
14,O=C(O)CCCCC(=O)O,inactive
15,NC(=O)c1ccccc1O,inactive
16,O=C(O)c1cccc([N+](=O)[O-])c1,inactive
17,O=C(O)c1cc(N=Nc2ccc(S(=O)(=O)Nc3ccccn3)cc2)ccc1O,71.3 µM (active) and inactive
18,O=C(O)C(=O)O,inactive
19,Cn1c(=O)c2[nH]cnc2n(C)c1=O,inactive
20,CCCN(CCC)S(=O)(=O)c1ccc(C(=O)O)cc1,inactive
21,Nc1ccc(S(=O)(=O)Nc2nccs2)cc1,inactive
22,CCCC(O)C(CC)CO (stereo not given),inactive
23,Cc1ccc(O)cc1,inactive
24,O=C(O)/C=C\C(=O)O,inactive
25,NS(=O)(=O)c1cc(C(=O)O)c(NCc2ccco2)cc1Cl,inactive
26,Cn1cc[nH]c1=S,inactive
27,COC(=O)[C@H](Cc1ccccc1)NC(=O)[C@@H](N)CC(=O)O (H-Asp-Phe-OMe),inactive
28,c1ccc2[nH]ccc2c1,inactive
29,CCCC(CCC)C(=O)O,inactive
30,CC(=O)OCC(COC(C)=O)OC(C)=O,inactive

# System: not listed separately
# Assay: qHTS assay to identify small molecule agonists of the constitutive androstane receptor (CAR) signaling pathway - cell viability counter screen (AID 1224836); also: nearly all actives have a fitted effect of over 45% in size
# Settings: HepG2-CYP2B6-hCAR viability, CellTiter-Fluor, 23 h, PK11195 added to every well; series mostly up to 92.4 µM; viability change, negative = cytotoxic: at the top concentration
# Procedure, shortened: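 Cell viability multiplexed with the CAR agonist screen: CellTiter-Fluor fluorescence after 23 hr at 37 C. HepG2-CYP2B6-hCAR cells got compounds at 15 concentrations with PK11195 at 0.75 uM final.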
SMILES,Potency,"viability change, negative = cytotoxic"
O=C(c1ccccc1)C(O)c1ccccc1 (stereo not given),inactive,
O=c1cc[nH]c(=S)[nH]1,inactive,
CC(O)CO (stereo not given),inactive,
Nc1ccc(S(=O)(=O)c2ccc(N)cc2)cc1,inactive,
Cc1cn([C@H]2C[C@H](N=[N+]=[N-])[C@@H](CO)O2)c(=O)[nH]c1=O,inactive,
Cc1ccc(C)c(OCCCC(C)(C)C(=O)O)c1,inactive,
OCCc1ccccc1,inactive,
CCOc1ccc(NC(=O)CC(C)O)cc1 (stereo not given),inactive,
CCCNC(=O)NS(=O)(=O)c1ccc(Cl)cc1,inactive,
O=C(O)CS,inactive,
Nc1ccn([C@H]2CC[C@@H](CO)O2)c(=O)n1,inactive,
N=C(N)c1ccc(OCCCCCOc2ccc(C(=N)N)cc2)cc1,,-27.3% [at 42.5 µM] (inactive)
OC(Cn1cncn1)(Cn1cncn1)c1ccc(F)cc1F,inactive,
CNC[C@H](O)c1cccc(O)c1,inactive,
O=C(c1ccccc1)c1ccccc1,inactive,
O=C(O)CCCCC(=O)O,inactive,
NC(=O)c1ccccc1O,inactive,

SMILES,Potency,"viability change, negative = cytotoxic"
Nc1ccc(O)c(C(=O)O)c1,inactive,
O=C(O)c1cccc([N+](=O)[O-])c1,inactive,
O=C(O)c1cccnc1,inactive,
O=C(O)C(=O)O,inactive,
Cn1c(=O)c2[nH]cnc2n(C)c1=O,inactive,
CCCN(CCC)S(=O)(=O)c1ccc(C(=O)O)cc1,inactive,
Nc1ccc(S(=O)(=O)Nc2nccs2)cc1,inactive,
CCCC(O)C(CC)CO (stereo not given),inactive,
COc1c2occc2cc2ccc(=O)oc12,inactive,
O=C(O)/C=C\C(=O)O,inactive,
NS(=O)(=O)c1cc(C(=O)O)c(NCc2ccco2)cc1Cl,inactive,
Cn1cc[nH]c1=S,inactive,
COC(=O)[C@H](Cc1ccccc1)NC(=O)[C@@H](N)CC(=O)O (H-Asp-Phe-OMe),inactive,
CCCC(CCC)C(=O)O,inactive,
O=S(=O)(O)NC1CCCCC1,inactive,
CC(=O)OCC(COC(C)=O)OC(C)=O,inactive,
O=NO,inactive,
